Assay results published in PubChem BioAssay (Tox21).
Unmarked numbers belong to inactive results. Records with an inconclusive call do not appear. Where a call stands in place of a potency, no number is given. The source made the active and inactive calls. Unless noted, calls come from the whole dose curve; as a rule, active = well fitted curve in the direction sought with a large enough effect in the repeat runs; inconclusive = weak or mixed curves; inactive = no such curve, though single readings can be large; an effect the other way counts as inactive or inconclusive.

Assay: qHTS assay for small molecule disruptors of the mitochondrial membrane potential - cell viability (AID 720634; calls by dose curve;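 note: human HepG2 liver cancer cells; nearly all actives have a fitted effect of over 20% in size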)
Conditions: HepG2 viability, ATP luminescence (CellTiter-Glo), 1 h; series mostly up to 83.2 µM
Outline: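 HepG2 cells, 2,000 per well, attached overnight, then treated 1 hr at 37 C, 5% CO2. Viability read as ATP by CellTiter-Glo luminescence after 30 min at room temperature. Read in the same wells as the m-MPI membrane-potential dye assay.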

Compound	outcome
CC1CCc2c(N3CCC(O)CC3)c(F)cc3c(=O)c(C(=O)O)cn1c23 (stereo unspecified)	inactive
Cc1ccc(C(C)NC(=O)[C@@H](NC(=O)OC(C)C)C(C)C)cc1 (stereo partly specified)	inactive
COS(=O)(=O)O	inactive
C=C(C)c1cccc(C(C)(C)N=C=O)c1	inactive
C=CCCCCCCCC	inactive
O=S(=O)(O)c1ccc2c(N=Nc3ccc(S(=O)(=O)O)c4ccccc34)c(O)c(S(=O)(=O)O)cc2c1	inactive
Nc1nc(-c2ccccc2)c(Br)c(=O)[nH]1	inactive
CC(C)Nc1ccccc1	inactive
C[C@@H](O)C(=O)O	inactive
Cn1c(=O)c2[nH]c(Br)nc2n(C)c1=O	inactive
[O]=[Mo](=[O])=[O]	inactive
CC1=NN(c2ccc(S(=O)(=O)O)cc2)C(=O)C1	inactive
C/C(CC(C)C)=N\O	inactive
CC(=O)CC(=O)OC(C)(C)C	inactive

Assay: qHTS assay for small molecule disruptors of the mitochondrial membrane potential (AID 720635); note: potency is the fitted concentration of half-maximal effect
Conditions: HepG2 mitochondrial membrane potential, Mito-MPS dye ratio; series mostly up to 83.2 µM
Outline: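 Mitochondrial membrane potential tracked with Mito-MPS dye, red aggregates (ex 540/em 590 nm) against green monomers (ex 490/em 535 nm). Compound treatment 1 hr at 37C, dye 30 min in HepG2.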

Compound	Potency
Cc1ccc(C(C)NC(=O)[C@@H](NC(=O)OC(C)C)C(C)C)cc1 (stereo partly specified)	inactive
Cc1cc(C)c(C(=O)O)c(C)c1	inactive
COS(=O)(=O)O	inactive
CC1c2ccccc2CN1NC(=O)c1ccc(Cl)c(S(N)(=O)=O)c1 (stereo unspecified)	inactive
CC(C)=CCC[C@@](C)(O)[C@H]1CC=C(C)CC1	inactive
CN(C)CCCCl	inactive
CCC(=O)c1c(O)cc(O)cc1O	11.9 µM (active)
Nc1nc(-c2ccccc2)c(Br)c(=O)[nH]1	inactive
CSc1cnccn1	inactive
CC(C)Nc1ccccc1	inactive
Cc1ccnc(N)c1	inactive
Cc1cccc(Cl)c1	inactive
[O]=[Mo](=[O])=[O]	inactive
CC1=NN(c2ccc(S(=O)(=O)O)cc2)C(=O)C1	inactive
CC(C)OC(=O)OCOP(=O)(CO[C@H](C)Cn1cnc2c(N)ncnc21)OCOC(=O)OC(C)C	inactive
C/C(CC(C)C)=N\O	inactive
CC(CO)(CO)CO	inactive
CC(=O)CC(=O)OC(C)(C)C	inactive
CC1OCCC1=O (stereo unspecified)	inactive

Assay: qHTS assay to test for compound auto fluorescence at 590 nm (red) in HepG2 cells (AID 720674)
Conditions: HepG2 autofluorescence, red 540/590 nm, 1 h; series mostly up to 91.3 µM
Outline: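 1 hr compound incubation on HepG2 cells, 37 C, 5% CO2; plate read ex 540 nm / em 590 nm; intensities reported as Rose Bengal sodium equivalents.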

Compound	outcome	fluorescence, relative to Rose Bengal
CC1CCc2c(N3CCC(O)CC3)c(F)cc3c(=O)c(C(=O)O)cn1c23 (stereo unspecified)	inactive	–
Cc1ccc(C(C)NC(=O)[C@@H](NC(=O)OC(C)C)C(C)C)cc1 (stereo partly specified)	inactive	–
CN(C)CC/C=C1/c2ccccc2COc2ccc(CC(=O)O)cc21	inactive	–
Cc1cc(C)c(C(=O)O)c(C)c1	inactive	–
CC1(C)[C@H]2CC[C@](C)(C2)[C@H]1O	inactive	–
COS(=O)(=O)O	inactive	–
CC1c2ccccc2CN1NC(=O)c1ccc(Cl)c(S(N)(=O)=O)c1 (stereo unspecified)	inactive	–
C=C(C)c1cccc(C(C)(C)N=C=O)c1	inactive	–
C=CCCCCCCCC	inactive	–
O=S(=O)(O)c1ccc2c(N=Nc3ccc(S(=O)(=O)O)c4ccccc34)c(O)c(S(=O)(=O)O)cc2c1	inactive	–
CC(C)=CCC[C@@](C)(O)[C@H]1CC=C(C)CC1	inactive	–
CN(C)CCCCl	inactive	–
CCC(=O)c1c(O)cc(O)cc1O	inactive	–
Nc1nc(-c2ccccc2)c(Br)c(=O)[nH]1	inactive	–
CSc1cnccn1	inactive	–
O=C1c2ccccc2C(=O)c2cc(Cl)ccc21	–	-0.0283% [at 3.72 µM]
CC(C)Nc1ccccc1	inactive	–

Compound	outcome	fluorescence, relative to Rose Bengal
C[C@@H](O)C(=O)O	inactive	–
OC[C@@H](O)C(O)[C@@H](O)CO (stereo partly specified)	inactive	–
O=C1CCCCO1	inactive	–
CCCCOC(=O)[C@H](C)O	inactive	–
Cn1c(=O)c2[nH]c(Br)nc2n(C)c1=O	inactive	–
Cc1ccnc(N)c1	inactive	–
Cc1cccc(Cl)c1	inactive	–
[O]=[Mo](=[O])=[O]	–	-0.0279% [at 18.6 µM]
CC1=NN(c2ccc(S(=O)(=O)O)cc2)C(=O)C1	inactive	–
CC(C)OC(=O)OCOP(=O)(CO[C@H](C)Cn1cnc2c(N)ncnc21)OCOC(=O)OC(C)C	inactive	–
C/C(CC(C)C)=N\O	inactive	–
C=CCCCC	inactive	–
C=C(C)[C@@H]1CC=C(C)CC1	inactive	–
CC(CO)(CO)CO	inactive	–
O=C1OCCO1	inactive	–
CC(=O)CC(=O)OC(C)(C)C	inactive	–
CC1OCCC1=O (stereo unspecified)	inactive	–

Assay: qHTS assay to test for compound auto fluorescence at 535 nm (green) in HepG2 cells (AID 720675)
Conditions: green autofluorescence 485/535 nm, 1 h; series mostly up to 91.3 µM

Compound	outcome	fluorescence, % of fluorescein control
CC1CCc2c(N3CCC(O)CC3)c(F)cc3c(=O)c(C(=O)O)cn1c23 (stereo unspecified)	inactive	–
Cc1ccc(C(C)NC(=O)[C@@H](NC(=O)OC(C)C)C(C)C)cc1 (stereo partly specified)	inactive	–
CN(C)CC/C=C1/c2ccccc2COc2ccc(CC(=O)O)cc21	inactive	–
Cc1cc(C)c(C(=O)O)c(C)c1	inactive	–
CC1(C)[C@H]2CC[C@](C)(C2)[C@H]1O	inactive	–
COS(=O)(=O)O	inactive	–
CC1c2ccccc2CN1NC(=O)c1ccc(Cl)c(S(N)(=O)=O)c1 (stereo unspecified)	inactive	–
C=C(C)c1cccc(C(C)(C)N=C=O)c1	inactive	–
C=CCCCCCCCC	inactive	–
O=S(=O)(O)c1ccc2c(N=Nc3ccc(S(=O)(=O)O)c4ccccc34)c(O)c(S(=O)(=O)O)cc2c1	inactive	–
CC(C)=CCC[C@@](C)(O)[C@H]1CC=C(C)CC1	inactive	–
CN(C)CCCCl	inactive	–
CCC(=O)c1c(O)cc(O)cc1O	inactive	–
Nc1nc(-c2ccccc2)c(Br)c(=O)[nH]1	inactive	–
CSc1cnccn1	inactive	–
O=C1c2ccccc2C(=O)c2cc(Cl)ccc21	–	-0.0348% [at 3.72 µM]
CC(C)Nc1ccccc1	inactive	–

Compound	outcome	fluorescence, % of fluorescein control
C[C@@H](O)C(=O)O	inactive	–
OC[C@@H](O)C(O)[C@@H](O)CO (stereo partly specified)	inactive	–
O=C1CCCCO1	inactive	–
CCCCOC(=O)[C@H](C)O	inactive	–
Cn1c(=O)c2[nH]c(Br)nc2n(C)c1=O	inactive	–
Cc1ccnc(N)c1	inactive	–
Cc1cccc(Cl)c1	inactive	–
[O]=[Mo](=[O])=[O]	–	0.0234% [at 18.6 µM]
CC1=NN(c2ccc(S(=O)(=O)O)cc2)C(=O)C1	inactive	–
CC(C)OC(=O)OCOP(=O)(CO[C@H](C)Cn1cnc2c(N)ncnc21)OCOC(=O)OC(C)C	inactive	–
C/C(CC(C)C)=N\O	inactive	–
C=CCCCC	inactive	–
C=C(C)[C@@H]1CC=C(C)CC1	inactive	–
CC(CO)(CO)CO	inactive	–
O=C1OCCO1	inactive	–
CC(=O)CC(=O)OC(C)(C)C	inactive	–
CC1OCCC1=O (stereo unspecified)	inactive	–
